Compound activity: PubChem BioAssay, Johns Hopkins Ion Channel Center
KCNQ2 block = rat KCNQ2 potassium channel inhibitors, primary screen, cell-based, CHO-K1, FluxOR thallium flux, B-score; 20 min; active compounds read low; B-score at 10 µM; Potassium voltage-gated channel subfamily KQT member 2 (Rattus norvegicus), O88943; hit rate 1.1% among 310,000;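 active = fluorescence ratio B-score at most minus 3 library SDs, with starting brightness B-score within 2 library SDs, cut at about -5.5 in these data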
KCNQ2 enhance = potentiators of rat KCNQ2 potassium channel; Potassium voltage-gated channel subfamily KQT member 2 (Rattus norvegicus), O88943; CHO-K1 KCNQ2, FluxOR thallium flux fluorescence; active compounds read high; B-score at 10 µM; hit rate 0.54% among 310,000;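 active = fluorescence ratio B-score at least 3 SD of library B-scores, with initial fluorescence B-score within 3 of them, cut at about 5.3 in these data; same plate scores as AID 2156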;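 note: B-score of peak minus minimum over baseline fluorescence ratio after K+ and Tl+ stimulus; positive B-score means potentiation of KCNQ2 with more thallium influx and brighter signal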
An asterisk follows results filed as active; i = inactive; . = not tested or not shown. Rows were chosen to be rich in hits. Some 1.6% of all compounds tested hit in one or more screens of this group.

SMILES	KCNQ2 block	KCNQ2 enhance
Cc1cc2oc(=O)cc(CN(C)Cc3cccc(F)c3)c2cc1C	i	2
CCN(Cc1ccccc1)C(=O)COC(=O)c1cc(Cl)nc(Cl)c1	i	.
COc1cc(CNc2ccc(N3CCN(C(C)=O)CC3)cc2)ccc1OCc1ccccc1	i	.
CCCCNC(=O)Cn1c2c(c(-c3ccccc3Cl)cc1=O)CCC2	i	0.07
Cn1cc(-c2ccno2)c(C(=O)O)n1	i	0.12
CCC(C)(C)n1nnnc1C(c1cc2ccc(OC)cc2[nH]c1=O)N1CCc2ccccc21 (stereo not given)	-6.1*	-6.1
CC(C)(C)c1ccccc1N=Cc1ccc2ccccc2n1	-6.4*	-6.4
Cc1ccc(C)c(NC(=S)NNC(=O)c2cc3c(s2)CCC(C)C3)c1 (stereo not given)	i	11*
CCOc1c(Cl)cc(C(=O)Nc2cccc(C(=O)O)c2)cc1Cl	i	0.97
CCOC(=O)C1=C(C)NC(=S)NC1c1ccc(-c2ccc(Cl)cc2)o1 (stereo not given)	i	7.8*
O=C(CCC(=O)c1ccc(Cl)cc1)OCc1nc2ccsc2c(=O)[nH]1	i	0.01
Oc1ccccc1CN(Cc1ccco1)CC(O)COCc1ccc(Cl)cc1 (stereo not given)	-6.1*	-6.1
COc1ccc2nc(SCC(=O)Nc3ccc(S(=O)(=O)N4CCCC4)cc3)c(C#N)cc2c1	i	0.76
CCCCN(CCCC)C(=S)NC(=O)c1ccccc1Cl	i	19*
O=C(CC12CC3CC(CC(C3)C1)C2)N/N=C/c1ccc([N+](=O)[O-])o1	i	16*
CCC(=O)Nc1ccc(SC#N)cc1C	i	0.11
C=C(C)Cn1c(SCC#N)nc2ccccc2c1=O	i	0.48
COc1cccc(N(CC(=O)NC2CCCCC2)C(=O)CCC(=O)Nc2nc(C)cs2)c1	i	.
COc1ccccc1NC(=O)CC(=O)c1cccc([N+](=O)[O-])c1	i	0.17
CC(=O)Nc1cccc(C(=O)OC(C)C(=O)NCc2ccc3c(c2)OCO3)c1 (stereo not given)	i	0.22
CN(C)c1ccc(-c2sc(Nc3ccccc3)n[n+]2-c2ccc(F)cc2)cc1	i	.
CC(=O)N1N=C(c2cccs2)CC1c1cc2cc(C)ccc2nc1Cl (stereo not given)	i	1.1
CC#C[C@]1(O)CC[C@H]2[C@@H]3CCC4=CC(=O)CCC4=C3[C@@H](c3ccc(N(C)C)cc3)C[C@@]21C	-5.9*	-5.9
CC12CCC(=O)N1C(C(=O)Nc1ccc(Cl)c(S(=O)(=O)N3CCCCC3)c1)CS2 (stereo not given)	-6.1*	-6.1
Cc1ccc(C)c(NC(=O)c2cc(C)nc3ccccc23)c1	-5.9*	-5.9
SMILES	KCNQ2 block	KCNQ2 enhance
CC(NC(=O)/C=C/c1ccc(Br)cc1)c1ccccc1 (stereo not given)	i	4.2
CCN1C(=O)C(CC(=O)Nc2ccc(OC)cc2)N(CCc2ccc(F)cc2)C1=S (stereo not given)	-7.5*	-7.5
O=C(CCN1CCCCC1)c1ccccc1	i	.
Cc1ccc2[nH]c(=O)c(C(c3nnnn3C3CCCC3)N3CCCc4ccccc43)cc2c1 (stereo not given)	i	0.06
COc1ccccc1N(CC(=O)NC(C)(C)C)C(=O)CCC(=O)Nc1nccs1	i	2.9
Cc1ccc(N2CCN(C(=O)c3cc(COc4c(C)cccc4C)on3)CC2)c(C)c1	i	.
COc1cccc(NC(=O)COC(=O)C2C3CC4OC(=O)C2C4C3)c1 (stereo not given)	i	2
O=C(Nc1cccnc1)c1cc(-c2ccc(Br)cc2)nc2ccccc12	-6.3*	-6.3
O=[N+]([O-])c1ccccc1OCCNCc1ccccc1	i	0.54
CCC(C(=O)NCCc1c[nH]c2ccc(C)cc12)c1ccccc1 (stereo not given)	i	.
COc1cc(C(=O)NCc2nnc(SCC(=O)NCCc3ccccc3)o2)cc(OC)c1OC	i	0.61
CCc1ccc(O)c(N=Cc2ccccc2O)c1	i	.
CCOP(=O)(OCC)C(NC(=O)NS(=O)(=O)c1ccc(C)cc1)c1ccccc1 (stereo not given)	i	.
COc1ccc(C(C)=O)cc1CSCC(=O)O	i	0.78
Cc1ccc(CN2CCN(CC(=O)N/N=C/c3ccc(C)o3)CC2)cc1	i	1.7
O=C(c1ccco1)N1CCN(C(=O)c2ccc(COc3ccc4c(c3)CCC4)o2)CC1	i	.
COc1cccc(-c2nc(C(=O)NCC3CCCO3)cc3c2[nH]c2ccccc23)c1 (stereo not given)	-5.7*	-5.7
O=C(NCCCN1CCOCC1)c1cc(-c2ccc(Br)cc2)nc2ccccc12	-6.8*	-6.8
COc1ccccc1CCC(=O)OCC(=O)NC1CC1	i	0.27
CC(=O)C(Cc1ccccc1)(Cc1ccccc1)C(C)=O	i	0.24
COc1ccc(OCC(=O)N2N=C(C)CC2(O)C(F)(F)F)cc1 (stereo not given)	i	.
COCCNc1ccc([N+](=O)[O-])cc1C(=O)NC1CCCc2ccccc21 (stereo not given)	i	.
CCOC(=O)c1c(NC(=O)C(Sc2ccccc2)c2ccccc2)sc(C(N)=O)c1C (stereo not given)	i	.
CCOc1ccccc1NC(=O)NCc1ccco1	i	.
CCN1/C(=C/C=C/C=C/c2sc3ccccc3[n+]2CC)Sc2ccccc21	-21*	-21
SMILES	KCNQ2 block	KCNQ2 enhance
COc1ccc(OCCN(C)Cc2ccccc2)cc1	i	.
CN(C)Cc1c(O)ccc2ccccc12	i	.
Cc1cc(OCC(=O)NCc2ccccn2)c2c(C)c(Cc3ccccc3)c(=O)oc2c1	i	0.63
CCOc1cc2[nH]c(=S)n(Cc3ccc(C(=O)O)cc3)c(=O)c2cc1OCC	i	.
CC(C)CCNC(=S)Nc1ccc(Br)cc1	i	5.3*
OCCC1CN(CC2CCCCC2)CCN1CC1CCCCC1 (stereo not given)	i	6.8*
C(=C\n1nnc2ccccc21)/c1ccccn1	i	0.83
O=C1CCCC(O)=C1C(C#Cc1ccccc1)C1=C(O)CCCC1=O	-6.5*	-6.5
COc1ccccc1CCNC(C)CCc1ccc(O)cc1 (stereo not given)	i	.
O=C(CSc1ncccn1)Nc1ccc2c(c1)CCC2	i	1
CCOc1ccc(N2C(=O)C3=C(C(c4ccc(Cl)cc4)=NCCN3)C2c2cccnc2)cc1 (stereo not given)	i	.
CCOC(=O)N1CCN(Cc2c(O)ccc3ccccc23)CC1	i	.
O=S(=O)(Nc1c(S(=O)(=O)c2ccccc2)c2nc3ccccc3nc2n1C1CCCCC1)c1ccccc1	-6.2*	-6.2
